Sampled rows, rich in hits. Any-hit rate of the full collection: about 11%.
HPGD block: blocks human HPGD enzyme activity. P15428. purified HPGD, NADH fluorescence kinetic, PGE2 substrate. Potency, µM, for the others: at the top dose activity change, negative = inhibition, most hits filed as inhibitors. actives 4.3% (n = 150,000). AID 894; also: potency is read from the fitted curve at half-maximal effect
Target sequence (P15428 whole entry, looked up): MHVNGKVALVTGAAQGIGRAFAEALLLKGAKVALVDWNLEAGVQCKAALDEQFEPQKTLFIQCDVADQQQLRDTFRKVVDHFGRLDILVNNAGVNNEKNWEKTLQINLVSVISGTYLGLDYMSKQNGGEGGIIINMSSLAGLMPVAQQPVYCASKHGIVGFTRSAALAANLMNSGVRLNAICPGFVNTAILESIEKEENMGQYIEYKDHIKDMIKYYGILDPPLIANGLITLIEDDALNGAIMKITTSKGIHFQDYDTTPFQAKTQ
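NADH formation kinetics: reaction with 30 uM PGE2 and 1 mM NAD+ (final), 20 nM enzyme, Tris-HCl pH 8 with Tween 20, after 15 min compound preincubation at room temperature. Fluorescence change, last versus first of five reads.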
KDM4E inh: blocks human JMJD2E demethylase activity | actives 1.6% (n = 230,000) | JMJD2E catalytic domain, FDH-coupled NADH fluorescence (FDH is formaldehyde dehydrogenase) | B2RXH2 | Potency, µM (doses to about 57.1 µM), without a hit: top-dose activity change, negative = inhibition, hits mostly inhibitors;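 also: potency is read from the fitted curve at half-maximal effect; 0% = wells with enzyme and -100% = buffer wells without enzyme; nearly all actives have a fitted effect of over 50% in size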
Target sequence (B2RXH2 1-337 limits assumed): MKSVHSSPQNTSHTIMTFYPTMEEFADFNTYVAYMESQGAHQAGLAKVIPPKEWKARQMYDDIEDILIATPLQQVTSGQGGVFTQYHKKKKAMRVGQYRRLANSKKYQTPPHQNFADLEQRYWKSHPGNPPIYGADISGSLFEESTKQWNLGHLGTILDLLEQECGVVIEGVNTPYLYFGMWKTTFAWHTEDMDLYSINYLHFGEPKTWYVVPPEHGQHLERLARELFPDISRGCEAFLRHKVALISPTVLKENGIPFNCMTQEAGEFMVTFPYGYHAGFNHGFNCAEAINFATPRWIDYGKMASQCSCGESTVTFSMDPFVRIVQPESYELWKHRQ
PNC assembly inh: blocks assembly of the perinucleolar compartment; actives 3.1% (n = 140,000); activity change (PNC), negative = inhibition, % at 10 µM; AID 2417; PC3M PTB-GFP, PNC prevalence imaging, 16 h; stronger effect = lower value;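 active = readout at or below -70, meaning at least 70% loss of cells showing the perinucleolar compartment, a nuclear body marking cancer cells; inconclusive = readout between -30 and a set limit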;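 also: plate controls were DMSO wells for no effect and camptothecin positive control wells for full effect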
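Compounds are pinned in duplicate onto adhered PC3M cells stably expressing GFP-tagged PTB and incubated 16 h at 37 C. Cells are then fixed, nuclei stained with Hoechst, and PNC-positive cells counted.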
ALDH1A1 block: inhibitors of human aldehyde dehydrogenase 1A1; actives 7.3% (n = 220,000); Purified ALDH1A1, NADH fluorescence, propionaldehyde substrate; AID 1030; Potency, µM (highest dose often 75.3 µM), without a hit: top-dose activity, negative = inhibition, usual class: inhibitors; P00352;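 also: potency is read from the fitted curve at half-maximal effect; plate controls were no enzyme wells and a reference inhibitor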
Active calls of the source: *; ? = inconclusive; / = no result shown; [ ] = remark or other dose. Unless noted, calls follow the shape of the dose curve; as a rule, active = well fitted inhibition curve with a large enough effect (not every such curve was filed as active); inconclusive = small, poorly fitted or top-dose-only effect, or another doubt; inactive = no such curve, though single readings can be large or run the other way. Unless noted, % is scaled to controls: 0 for no effect and ±100 for the full control effect.

SMILES	HPGD block	KDM4E inh	PNC assembly inh	ALDH1A1 block
C=CCn1c(SCn2nnc3ccccc3c2=O)nnc1-c1ccc(Br)cc1	-1.6%	3.0%	-83.7*	1.3%
CCN(CC)S(=O)(=O)c1cc(C(=O)OCC(=O)NC(=O)c2cccn2C)ccc1C	-5.4%	-1.9%	?	3.1%
O=C(Nc1cccc(F)c1)N1CCCC2(CCNCC2)C1	-10.4%	/	/	16.0%
CC(C)C(=O)NC(=S)N1CCc2ccccc21	-13.0%	4.5%	4.6	-5.0%
N#Cc1ccc(C(=O)Nc2ccc([N+](=O)[O-])cc2)c(F)c1	/	-5.4%	/	4.3%
O=C(CN(Cc1ccc2c(c1)OCO2)C(=O)CNC(=O)c1ccco1)NC1CCCCC1	-7.4%	-12.8%	7.5	22.4µM*
Cc1oc(-c2cccc(Cl)c2)nc1CN1CCC(C(=O)NCCCN2CCCC2=O)CC1	-7.7%	6.6%	2.9	16.1%
CCOc1ccccc1N(CC(=O)OC)S(C)(=O)=O	-6.7%	4.4%	-106.0*	-13.7%
CSc1nc(N)c2ncn([C@H]3O[C@H](COP(=O)(O)OP(=O)(O)OP(=O)(O)O)[C@@H](O)[C@@H]3O)c2n1	-0.8%	-25.5%	/	-1.4%
Cc1ccc(NC(=O)Cn2nnc(-c3ccccc3NC(=O)c3cccs3)n2)cc1	?	?	-87.7*	-8.5%
NC(N)=NC(=S)Nc1ccc(Cl)cc1	/	2.0%	/	19.4%
COC(=O)C(O)(CC(=O)Nc1ccc(OC)cc1)C(F)(F)F (centres undefined)	1.6%	-11.3%	?	5.6%
CC1=C(C(=O)c2ccccc2)C(c2ccc(O)cc2)NC(=S)N1 (centres undefined)	/	-17.0%	/	/
O=C(c1ccc(Cl)cc1)N1CCN(C(=O)c2ccco2)CC1	-4.8%	1.1%	-100.0*	25.1µM*
COc1c(F)c(F)c(C(=O)Nc2c(C)cc(Br)cc2C)c(F)c1F	/	-3.9%	/	7.5%
CCC(/C=C1\Sc2ccc(OC)cc2N1CC)=C\c1sc2ccc(OC)cc2[n+]1CCCS(=O)(=O)[O-]	/	-0.6%	/	1.26µM*
Cc1cc(C)cc(OCC(=O)Nc2ccc3c4c(cccc24)CC3)c1	-12.3%	-7.3%	9.4	-0.4%
Oc1cccc(CN2CCCCC2)c1	-6.1%	9.3%	0.5	3.8%
O=S(=O)(Nc1ccc2c(c1)OCCO2)c1ccc(F)cc1	-6.2%	8.3%	0.7	-8.1%
C=CCn1c2ccccc2c2nnc(SCN3C(=O)c4ccccc4C3=O)nc21	-29.5%	-13.4%	46.4	28.2µM*
Cc1cc(O)c(C(=O)c2ccccc2C(=O)O)cc1C	-12.7%	-43.0%	30.8	17.8µM*
CC1(C)CC(=O)C(C=Nc2ccc(NC3=C(C#N)C(=O)CC(C)(C)C3)cc2)=C(O)C1	/	?	/	7.08µM*
O=C(Nc1ccc(CN2CCOCC2)cc1)c1ccc(-c2cc(Cl)ccc2Cl)o1	?	?	-2.9	?
COc1cc2cc(C)c(SCC(=O)N3CCN(C(=O)c4ccco4)CC3)nc2cc1OC	/	-7.9%	/	/
COCCCN(C(=S)NC(=O)c1ccc(Br)cc1)c1c(N)n(Cc2ccccc2)c(=O)[nH]c1=O	/	-27.1%	/	-10.3%
SMILES	HPGD block	KDM4E inh	PNC assembly inh	ALDH1A1 block
O=C(N/N=C/c1ccco1)c1cc(-c2cccc3ccccc23)n[nH]1	25.1µM*	8.7%	46.6	-4.4%
S=c1[nH]nc(-c2cc(-c3ccco3)[nH]n2)n1-c1ccccc1	20µM*	?	61.2	?
CC1CN=C(N(C(=O)Nc2ccccc2)c2ccc(F)cc2)S1 (centres undefined)	10µM*	-5.5%	-25.6	-6.5%
C=C(CO)C1Cc2c(ccc3c2OC2COc4cc(OC)c(OC)cc4C2C3=O)O1 (centres undefined)	-8.6%	-3.8%	/	22.4µM*
CCOC(=O)CCCc1sc(N)nc1-c1[nH]c(=O)[nH]c1C	31.6µM*	?	14.5	12.6µM*
Cc1ccc(NC(=S)Nc2cccc3cnccc23)cc1C	/	3.1%	/	2.51µM*
Cc1cc2c(N=O)c(NO)ccc2[nH]1	-7.7%	11.2µM*	56.5	-4.1%
CC(=O)N1CC(=O)N=C1SCC(=O)Nc1nc(-c2ccccc2)c(-c2ccccc2)s1	-11.4%	?	-0.8	-13.1%
O=C(Nc1nc2ccccc2s1)C1CCCO1 (centres undefined)	-2.8%	-3.7%	?	-6.8%
CCCn1c(-c2cccc([N+](=O)[O-])c2)nc2c1c(=O)[nH]c(=O)n2Cc1ccccc1	-16.3%	-1.4%	-20.7	-2.8%
C/C(=N\NC(=O)c1ccoc1C)c1cccnc1	-7.5%	-8.2%	-88.9*	3.8%
CCC(O)OC(O)CC (centres undefined)	-3.5%	/	/	6.5%
COc1ccc(C(=O)C2C(c3ccc(-c4ccccc4[N+](=O)[O-])o3)NC(=O)NC2(O)C(F)(F)F)cc1 (centres undefined)	-11.1%	-2.5%	?	12.6µM*
CCn1c(O)c(N=NC(=O)c2cccnc2)c2cc(Br)ccc21	/	15.0%	/	?
O=C(NN=C1CCCCCCCCCCC1)c1cccc(S(=O)(=O)N2CCOCC2)c1	-16.9%	33.7%	-3.4	12.6µM*
COc1ccc(C)cc1NC(=O)c1cc2c(s1)CCC2	-3.6%	?	2.1	-15.4%
CCCCN1C(=O)C(=Nc2cccc3cnccc23)c2ccccc21	/	-9.6%	/	0.631µM*
CCCNC(=O)c1csc2c1CCCCC2	?	3.6%	-18.2	5.9%
CC1(C)CC(=O)C(C=Nc2ccccc2)=C(O)C1	/	6.7%	-19.4	3.2%
O=C(COC(=O)c1ccc2ccccc2n1)NCc1ccccc1	/	-0.8%	/	9.3%
COc1ccc2oc3cc(C)[n+]([O-])c(-c4ccc(Cl)cc4)c3c2c1	-9.9%	3.2%	32.5	?
COc1ccc(OC)c(C(=O)CSc2nc3cccnc3n2C)c1	-12.8%	0.8%	29.9	22.4µM*
Cc1cc(C)c2nc3s/c(=C/c4ccccc4)c(=O)n3c2c1	5.01µM*	0.1%	?	3.16µM*
Cc1cccc(/C=N/n2c(-c3ccco3)n[nH]c2=S)c1	/	-1.2%	/	/
C=CCN1C(=O)S/C(=C\c2ccc3c(c2)n(C)c(=O)n3C)C1=O	13.7%	-7.1%	13.2	0.282µM*
SMILES	HPGD block	KDM4E inh	PNC assembly inh	ALDH1A1 block
COC(=O)Cn1c(=NC(=O)c2ccc([N+](=O)[O-])s2)sc2cc(Br)ccc21	-14.4%	-0.6%	-93.4*	8.91µM*
CC(C)C(NC(=O)OCc1ccccc1)C(=O)NC1CCCCC1 (centres undefined)	-7.7%	3.6%	?	11.4%
O=C(COC(=O)c1ccccc1C(=O)c1ccc(Cl)c([N+](=O)[O-])c1)NC1CCCCCC1	-17.1%	8.9%	-22.2	14.1µM*
CC(=O)Nc1ccc(S(=O)(=O)Oc2ccc(C(=S)N3CCCCC3)cc2)cc1	15.8µM*	-9.1%	?	14.1µM*
CCOc1cccc(C2NC(=S)NC(C)=C2C(=O)Nc2ccccc2)c1 (centres undefined)	-4.0%	1.1%	-23.9	2.24µM*
C=CCN1C(=O)C2(c3ccccc31)C1CCCC=C1C(C#N)=C(N)C2(C#N)C#N (centres undefined)	-13.1%	-12.6%	-28.7	10µM*
CCOC(=O)CSc1nc2c(c(=O)[nH]c(=O)n2C)n1CCc1ccccc1	-11.8%	-0.1%	?	?
CSc1nc(N2CCOCC2)c2c(c1C#N)CCCCC2	-14.0%	-16.1%	?	22.4µM*
C=CCn1c(O)c(CN2CCN(Cc3ccccc3)CC2)c(C)c(C#N)c1=O	-13.2%	?	?	?
COc1ccc(C(=O)N2CCCc3ccccc32)cc1	-21.9%	9.2%	?	?
CN(CC(=O)N1CCc2ccccc21)S(=O)(=O)c1ccc(Cl)cc1	1.5%	2.0%	-5.1	0.7%
